Measured values reported in PubChem BioAssay (Tox21).
Records with an inconclusive call do not appear. The source made the active and inactive calls. Unless noted, the call rests on the fitted dose curve; in most records, active means well fitted curve in the direction sought with a large enough effect in the repeat runs; inconclusive means weak or mixed curves; inactive means no such curve, though single readings can be large; an effect the other way counts as inactive or inconclusive.

Tests used:
[1] = molecular target: Peroxisome proliferator-activated receptor delta (Homo sapiens) (UniProt Q03181); assay: qHTS assay to identify small molecule agonists of the peroxisome proliferator-activated receptor delta (PPARd) signaling pathway (AID 743212; calls by dose curve)
Sequence of Peroxisome proliferator-activated receptor delta (Homo sapiens) (Q03181 whole entry, looked up): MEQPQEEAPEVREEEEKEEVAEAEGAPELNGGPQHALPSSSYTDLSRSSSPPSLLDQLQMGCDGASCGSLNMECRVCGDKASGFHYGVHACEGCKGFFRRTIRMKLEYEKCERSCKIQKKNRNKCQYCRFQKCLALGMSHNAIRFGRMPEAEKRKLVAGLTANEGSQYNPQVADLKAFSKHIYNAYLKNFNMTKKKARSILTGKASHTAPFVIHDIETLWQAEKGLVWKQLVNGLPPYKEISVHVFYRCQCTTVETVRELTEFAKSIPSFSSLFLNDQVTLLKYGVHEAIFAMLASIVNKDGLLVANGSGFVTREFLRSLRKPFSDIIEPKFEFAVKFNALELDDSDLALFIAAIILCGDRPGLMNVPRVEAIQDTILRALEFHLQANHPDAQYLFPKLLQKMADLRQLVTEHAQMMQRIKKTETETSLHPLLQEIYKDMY
Procedure, shortened: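 Tox21 library screened in GeneBLAzer PPARd UAS-bla HEK293H cells. After compound treatment at 37 C, a FRET-based beta-lactamase substrate was applied for 2 h and fluorescence recorded.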

[2] = qHTS assay to identify small molecule antagonists of the peroxisome proliferator-activated receptor delta (PPARd) signaling pathway - cell viability counter screen (AID 743213); further: nearly all actives have a fitted effect of over 50% in size
Procedure, shortened: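 HEK293H PPARd UAS-bla cells, 5 h pre-incubation, compound + L165041 300 nM final, 17 h 37 C; B/G FRET substrate 2 h RT; then CellTiter-Glo 30 min RT, luminescence.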

[3] = qHTS assay to identify small molecule agonists of the farnesoid-X-receptor (FXR) signaling pathway - cell viability counter screen (AID 743218); further: nearly all actives have a fitted effect of over 45% in size
Procedure, shortened: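 Viability of FXR-bla HEK 293T cells is measured by ATP-based CellTiter-Glo luminescence following 16 h compound treatment at 37 C and a prior 2 h room-temperature beta-lactamase substrate step.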

[4] = qHTS assay to identify small molecule antagonists of the farnesoid-X-receptor (FXR) signaling pathway - cell viability counter screen (AID 743221; active means well fitted cell-killing curve with a large enough effect in the repeat runs, not every such curve was filed as active; further: nearly all actives have a fitted effect of over 50% in size)
Procedure, shortened: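 Here viability was scored by luminescence after CellTiter-Glo addition to wells already read for beta-lactamase. Prior treatment: compound plus CDCA (50 uM final), 16 h, 37 C, HEK 293T FXR-bla cells.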

[5] = molecular target: Vitamin D3 receptor (Homo sapiens) (UniProt P11473); assay: qHTS assay to identify small molecule agonists of the vitamin D receptor (VDR) signaling pathway (AID 743222; calls by dose curve)
Sequence of Vitamin D3 receptor (Homo sapiens) (P11473 whole entry, looked up): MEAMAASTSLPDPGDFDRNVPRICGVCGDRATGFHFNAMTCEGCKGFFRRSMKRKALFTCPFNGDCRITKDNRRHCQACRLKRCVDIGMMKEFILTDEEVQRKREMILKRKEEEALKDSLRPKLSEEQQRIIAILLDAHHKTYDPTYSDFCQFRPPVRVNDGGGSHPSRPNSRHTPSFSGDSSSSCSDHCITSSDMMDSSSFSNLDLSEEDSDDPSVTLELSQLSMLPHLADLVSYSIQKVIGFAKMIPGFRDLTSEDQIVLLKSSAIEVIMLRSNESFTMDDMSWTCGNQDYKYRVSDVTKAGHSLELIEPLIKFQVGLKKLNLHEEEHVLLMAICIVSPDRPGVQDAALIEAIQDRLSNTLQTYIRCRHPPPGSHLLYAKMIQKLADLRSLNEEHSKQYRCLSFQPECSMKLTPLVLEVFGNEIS
Procedure, shortened: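 Fluorescence from cleaved LiveBLAzer B/G FRET substrate served as readout. VDR-bla cells had been treated 16 h at 37C with test compounds in DMSO, following a 4 h settling period, and substrate was loaded for 2 h at RT.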

[6] = qHTS assay to identify small molecule agonists of the vitamin D receptor (VDR) signaling pathway - cell viability counter screen (AID 743224); further: series mostly up to about 63 µM; nearly all actives have a fitted effect of over 50% in size
Procedure, shortened: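 Compounds were pin-transferred onto VDR-bla cells plated 4 h earlier; following 16 h incubation at 37C, cell viability was quantified by CellTiter-Glo luminescence after 30 min at room temperature.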

[7] = molecular target: Peroxisome proliferator-activated receptor delta (Homo sapiens) (UniProt Q03181); assay: qHTS assay to identify small molecule antagonists of the peroxisome proliferator-activated receptor delta (PPARd) signaling pathway (AID 743215; active means well fitted inhibition curve with a large enough effect in the signal ratio in the repeat runs, not every such curve was filed as active; the % refers to the signal ratio;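 further: cells stimulated with agonist L165041 at 300 nM final during compound exposure; series mostly up to about 62 µM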)
Procedure, shortened: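 Plated HEK293H PPARd-bla cells rested 5 h at 37 C and 5% CO2. Compound, then agonist L165041 at 300 nM final, was added; 17 h at 37 C followed. Substrate loading, 2 h room temperature, fluorescence measured.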

[8] = molecular target: Vitamin D3 receptor (Homo sapiens) (UniProt P11473); assay: qHTS assay to identify small molecule antagonists of the vitamin D receptor (VDR) signaling pathway (AID 743223; active means well fitted inhibition curve with a large enough effect in the signal ratio in the repeat runs, not every such curve was filed as active; the % refers to the signal ratio)
Procedure, shortened: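 Inhibition of agonist-driven VDR signalling is scored in VDR-bla cells: 3 nM final 1alpha,25-dihydroxyvitamin D3 plus compound, 16 h at 37C, then beta-lactamase detection by FRET substrate fluorescence after 2 h.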

[9] = molecular target: Bile acid receptor (Homo sapiens) (UniProt Q96RI1); assay: qHTS assay to identify small molecule antagonists of the farnesoid-X-receptor (FXR) signaling pathway (AID 743217; active means well fitted inhibition curve with a large enough effect in the signal ratio in the repeat runs, not every such curve was filed as active; the % refers to the signal ratio)
Sequence of Bile acid receptor (Homo sapiens) (Q96RI1 whole entry, looked up): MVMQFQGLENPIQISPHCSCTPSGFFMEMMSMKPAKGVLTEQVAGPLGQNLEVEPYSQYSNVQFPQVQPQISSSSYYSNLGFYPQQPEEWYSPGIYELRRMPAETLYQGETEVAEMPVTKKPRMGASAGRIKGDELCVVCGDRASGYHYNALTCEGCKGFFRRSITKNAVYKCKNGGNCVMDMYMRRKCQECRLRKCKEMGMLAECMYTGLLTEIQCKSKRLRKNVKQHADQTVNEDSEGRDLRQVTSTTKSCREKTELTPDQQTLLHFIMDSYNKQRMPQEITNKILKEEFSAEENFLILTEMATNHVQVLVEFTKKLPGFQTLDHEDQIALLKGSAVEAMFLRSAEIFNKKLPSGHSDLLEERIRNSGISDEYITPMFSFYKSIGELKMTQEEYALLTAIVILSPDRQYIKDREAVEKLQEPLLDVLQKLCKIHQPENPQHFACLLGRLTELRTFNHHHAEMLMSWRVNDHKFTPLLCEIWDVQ
Procedure, shortened: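 Screen of the Tox21 10K library in quantitative HTS format using FXR-UAS-bla HEK 293T reporter cells. Agonist chenodeoxycholic acid, 50 uM final, added with compounds; 16 h incubation at 37 °C; beta-lactamase FRET fluorescence measured.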

[10] = molecular target: Bile acid receptor (Homo sapiens) (UniProt Q96RI1); assay: qHTS assay to identify small molecule agonists of the farnesoid-X-receptor (FXR) signaling pathway (AID 743220; active means well fitted activation curve with a large enough effect in the signal ratio in the repeat runs, not every such curve was filed as active; the % refers to the signal ratio)
Procedure, shortened: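 FXR-UAS-bla HEK 293T cells carrying a UAS-driven beta-lactamase reporter were plated for 5 h at 37C/5% CO2, then exposed to DMSO-dissolved Tox21 10K compounds for 16 h at 37C. A LiveBLAzer B/G FRET substrate was loaded for 2 h at room temperature before fluorescence reading.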

Measured: outcome

C=CCN(CC=C)CC=C
inactive: [1] | [2] | [3] | [4] | [5] | [6]

CC(C)(C)C(=O)NCCCC(=O)O
inactive: [1] | [2] | [7] | [3] | [5] | [8] | [6]

CC(=O)c1ccc2ccc3ccccc3c2c1
inactive: [1] | [2] | [9] | [3] | [10] | [4] | [5] | [8] | [6]

CC(C)OC(=O)C(C(=O)OC(C)C)=C1SC=CS1
inactive: [1] | [2] | [7] | [4] | [5] | [8] | [6]

CC(=O)Oc1ccc(C(C)=O)cc1
inactive: [1] | [7] | [9] | [10] | [4] | [5] | [6]

Nc1cc(S(=O)(=O)O)ccc1O
inactive: [1] | [2] | [7] | [4] | [5] | [8] | [6]

CCC(C)c1nccnc1OC (stereo not drawn)
inactive: [1] | [7] | [9] | [3] | [10] | [5] | [8] | [6]

CC(=O)c1c(C)cc(C(C)(C)C)cc1C
inactive: [1] | [2] | [7] | [4] | [5] | [8] | [6]

CC1=C(O)C(=O)CO1
inactive: [1] | [2] | [7] | [3] | [8] | [6]

CC(C)(C)NCC(O)COc1cccc2c1CCC(=O)N2 (stereo not drawn)
inactive: [1] | [2] | [7] | [5] | [6]

C[Si](C)(C)O[Si](O)(O)O
inactive: [1] | [2] | [9] | [10] | [4] | [8]

CC(C)(C)c1ccc(N)cc1
inactive: [1] | [2] | [7] | [5] | [6]

O=S(=O)(O)CC(O)CCl (stereo not drawn)
inactive: [1] | [2] | [9] | [3] | [10] | [4] | [5] | [8] | [6]

CCOC(=O)[C@H](CCc1ccccc1)N[C@H]1CS[C@H](c2cccs2)CN(CC(=O)O)C1=O
inactive: [1] | [2] | [7] | [3] | [6]

CCO[Si](CC(C)C)(OCC)OCC
inactive: [1] | [7] | [9] | [10] | [4] | [5] | [8]

C=CC(C)(CCC=C(C)C)OC(=O)C(C)C (stereo not drawn)
inactive: [1] | [2] | [7] | [4] | [5] | [8] | [6]

CC(CN1CC(=O)NC(=O)C1)N1CC(=O)NC(=O)C1 (stereo not drawn)
inactive: [1] | [2] | [7] | [3] | [5] | [6]

C=CCCCCCCCCCCCCCC
inactive: [1] | [2] | [7] | [3] | [5] | [8] | [6]

CN(C)c1ccncc1
inactive: [1] | [2] | [7] | [4] | [5] | [8] | [6]

O=C(O)CCCCCCCCCC(=O)O
inactive: [1] | [2] | [7] | [5] | [8] | [6]

O=C(c1ccccc1)c1cccc(O)c1
inactive: [1] | [2] | [3] | [5] | [8] | [6]

CNC(=O)c1c(I)c(NC(C)=O)c(I)c(C(=O)O)c1I
inactive: [1] | [2] | [7] | [3] | [4] | [6]

CC(C)C(C)C
inactive: [1] | [2] | [7] | [3] | [4] | [6]

N[C@H]1C(O)O[C@H](CO)[C@@H](O)[C@@H]1O (stereo partly drawn)
inactive: [1] | [2] | [7] | [4] | [5] | [8] | [6]

C=CC(=O)OCC[N+](C)(C)C
inactive: [1] | [7] | [3] | [10] | [4] | [5] | [8] | [6]

O=Cc1ccccc1S(=O)(=O)O
inactive: [1] | [2] | [7] | [3] | [5] | [8] | [6]

CC(C)CC(O)Cc1ccccc1 (stereo not drawn)
inactive: [1] | [2] | [7] | [4] | [5] | [6]

O=CN1CCCCC1
inactive: [1] | [2] | [7] | [3] | [5] | [8] | [6]

CCCCCC(=O)CC
inactive: [1] | [2] | [3] | [10] | [4] | [5] | [8] | [6]

C/C=C(\C)C=O
inactive: [1] | [2] | [7] | [10] | [4] | [5] | [8] | [6]

Cc1cc2c(cc1CC(=O)c1sccc1S(=O)(=O)Nc1onc(C)c1Cl)OCO2
inactive: [1] | [4] | [8] | [6]

CCCCCC(CC)OC(=O)CCCOc1ccc(Cl)cc1Cl (stereo not drawn)
inactive: [2] | [7] | [3] | [4] | [5] | [8] | [6]

Cc1ccccc1C#N
inactive: [2] | [7] | [9] | [3] | [10] | [4] | [5] | [8] | [6]
